Measured values as given in PubChem BioAssay AID1851 (National Center for Advancing Translational Sciences (NCATS), 2009).
Hit rate of the full screen: of about 16,000 compounds, about 5,800 (36%) were called active. About 23% were inconclusive and are not listed. The list shows a part of the results. Values without a mark were called inactive. Calls come from the whole dose curve; as a rule, active = well fitted curve in the direction sought with a large enough effect; inconclusive = small, poorly fitted or top-dose-only effect, or effect the other way; inactive = no such curve, though single readings can be large or run the other way.

target: Cytochrome P450 2C19 (Homo sapiens) (UniProt P33261); experiment: Cytochrome panel assay with activity outcomes; conditions: recombinant CYP, pro-luciferin dealkylation, luminescence, p450-cyp2c19; series mostly up to 57.1 µM
Sequence (P33261 whole entry, looked up): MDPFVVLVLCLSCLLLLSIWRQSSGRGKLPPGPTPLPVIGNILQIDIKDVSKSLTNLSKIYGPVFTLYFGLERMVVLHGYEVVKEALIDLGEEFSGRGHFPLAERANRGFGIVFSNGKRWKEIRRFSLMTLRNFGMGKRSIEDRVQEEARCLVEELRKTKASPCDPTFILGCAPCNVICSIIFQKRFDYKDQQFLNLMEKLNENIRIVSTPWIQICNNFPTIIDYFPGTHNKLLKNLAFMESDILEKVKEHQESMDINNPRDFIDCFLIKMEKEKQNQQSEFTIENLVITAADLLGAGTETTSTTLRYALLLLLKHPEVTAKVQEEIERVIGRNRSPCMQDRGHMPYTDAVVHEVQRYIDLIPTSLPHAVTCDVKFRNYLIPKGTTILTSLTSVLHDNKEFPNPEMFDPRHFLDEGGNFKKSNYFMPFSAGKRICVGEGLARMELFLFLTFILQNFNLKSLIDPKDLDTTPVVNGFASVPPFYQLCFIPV
% is set by controls: 0 for no effect and ±100 for the full control effect.

Row | Compound | AC50 | activity, negative = inhibition
1 | Nc1nc2c(c(=O)[nH]1)N[C@H](CCNc1ccc(C(=O)O)cc1)CN2 | – | 0.2% [at 11.4 µM]
2 | CC(=O)OC[C@@H]1O[C@@H](O/N=C2/C[C@@H](O)[C@@H](O)[C@@H]3[C@H]4C(=O)N(c5ccc(F)cc5F)C(=O)[C@@H]4CC[C@H]23)[C@H](OC(C)=O)[C@H](OC(C)=O)[C@@H]1OC(C)=O | – | -9.07% [at 11.4 µM]
3 | Cn1c([N+](=O)[O-])cnc1COC(N)=O | – | -41.3% [at 25.6 µM]
4 | CNCCC=C1c2ccccc2C=Cc2ccccc21 | inactive | –
5 | NCCCCNS(=O)(=O)c1cccc2c(Cl)cccc12 | 0.1 µM (active) | –
6 | CCOC(=O)c1cnc(N(C)C)nc1SC(=N)N | – | 7.18% [at 11.4 µM]
7 | CCOc1ccc(C2=Nn3c(nnc3-c3ccco3)SC2)cc1 | 3.16 µM (active) | –
8 | CC(C)(C)C(=O)N1CCC(O)(CS(=O)(=O)Cc2ccc(Cl)cc2)CC1 | inactive | –
9 | Cc1noc(C)c1-c1nccc(NC2CC2)n1 | 10 µM (active) | –
10 | Cc1ccc(NC(=O)C(C)N2C(=O)C3C4CC(C(Br)C4Br)C3C2=O)cc1 (configuration not stated) | 12.6 µM (active) | –
11 | N#CCCn1c(=O)c(-c2cccs2)nc2cnc(Oc3cccc(Cl)c3)nc21 | inactive | –
12 | CC(C)=CCC/C(C)=C/CO/N=C1/C[C@@H](O)[C@@H](O)[C@@H]2[C@@H]3C(=O)N(Cc4ccc5c(c4)OCO5)C(=O)[C@H]3CC[C@H]12 | – | -41.4% [at 11.4 µM]
13 | Cc1cc(N)c2ccccc2[n+]1CCCCCCCCCC[n+]1c(C)cc(N)c2ccccc21 | inactive | –
14 | C=CCOc1ccccc1OC[C@H](O)CNC(C)C | – | -20% [at 25.6 µM]
15 | Cc1ccc(C2C3=C(CCCC3=O)Nc3nc(SCC(=O)NCc4ccco4)[nH]c(=O)c32)cc1 (configuration not stated) | inactive | –
16 | Clc1cccc(Oc2cnc3ccccc3n2)c1 | 3.55 µM (active) | –
17 | O=C(O)c1ccc(C(=O)Nc2cccc3ccccc23)c(C(=O)O)c1 | – | 12.6% [at 11.4 µM]
18 | COc1ccccc1N1CCN(C[C@@H](C(=O)NC(C)(C)C)c2ccccc2)CC1 | inactive | –
19 | CCOC(=O)c1cnn(-c2ccccc2)c1-n1cccc1C(=O)C(=O)Nc1ccccc1C(F)(F)F | 7.94 µM (active) | –
20 | CCc1c(C)nc2ccc(Br)cc2c1Cl | 3.55 µM (active) | –
21 | COc1cccc(CC(C(=O)Nc2cc(C)ccc2C)c2nn[nH]n2)c1OC (configuration not stated) | 11.2 µM (active) | –
22 | C[C@@]1(C(=O)O)CCC[C@@H]1C(=O)O | – | 40% [at 11.4 µM]

Row | Compound | AC50 | activity, negative = inhibition
23 | O=[N+]([O-])c1cc(Cc2cc([N+](=O)[O-])c3cccnc3c2O)c(O)c2ncccc12 | 2.51 µM (active) | –
24 | CC(C(=O)Nc1cccnc1)N1C(=O)C2C3C=CC(C3)C2C1=O (configuration not stated) | inactive | –
25 | Cc1ccc(SCc2ccc(C(=O)NCc3ccncc3)cc2)cc1 | 0.355 µM (active) | –
26 | COc1cc2c(cc1OC)C(C(=O)Nc1ccccn1)C(c1cccnc1)N(C)C2=O (configuration not stated) | inactive | –
27 | OC[C@@H](O)[C@@H](O)[C@@H](O)[C@@H](O)c1nc2ccc(Cl)cc2[nH]1 | – | -0.441% [at 11.4 µM]
28 | COc1ccc(NS(=O)(=O)c2cc(-c3nnnn3C)ccc2OC)cc1 | 14.1 µM (active) | –
29 | COc1ccc(C(=O)N2CCC3(CCN(C)CC3)CC2)cc1 | inactive | –
30 | Brc1ccc([C@H]2CN3CCSC3=N2)cc1 | inactive | –
31 | O=[N+]([O-])c1ccc(N2CCOCC2)nc1 | inactive | –
32 | CN(C)c1ccc(-c2nc(NCCc3cnc[nH]3)c3ccccc3n2)cc1 | 1.58 µM (active) | –
33 | CC(=O)Nc1ccc(N2CCCCC2)cc1 | 31.6 µM (active) | –
34 | Nc1c(-c2cccs2)cnn1-c1nc(-c2ccc(Cl)cc2Cl)cs1 | 0.0708 µM (active) | –
35 | CN(C)/C=C/C(=O)c1ccc(Cl)cc1 | 11.2 µM (active) | –
36 | Cc1noc(C)c1-c1cncnc1NCc1ccccc1 | inactive | –
37 | NC(=NCc1ccccc1)NC(=O)c1nc(Cl)c(N)nc1N | inactive | –
38 | Cc1nc(SCC(=O)Nc2ccc(N3CCOCC3)cc2)nc(C)c1C | 25.1 µM (active) | –
39 | Cc1nn(C(C)C(=O)N2CCc3ccccc32)c(C)c1[N+](=O)[O-] (configuration not stated) | 11.2 µM (active) | –
40 | COc1ccc2cc(CCC(C)=O)ccc2c1 | – | -42.2% [at 25.6 µM]
41 | O=C(NC1CCCC1)C(c1ccsc1)N(Cc1ccccc1)C(=O)Cc1cccs1 (configuration not stated) | 5.01 µM (active) | –
42 | C#CCCCO/N=C1/C[C@@H](O)[C@@H](O)[C@@H]2[C@@H]3C(=O)N(CCC(=O)OCC)C(=O)[C@H]3CC[C@H]12 | – | 2.13% [at 11.4 µM]
43 | CC(C)Cn1cnc2c(SCc3ccc(Cl)cc3Cl)nc(N)nc21 | 2 µM (active) | –
44 | COc1ccc2[nH]cc(CCNc3ncncc3-c3ccccc3OC)c2c1 | 0.0794 µM (active) | –

Row | Compound | AC50 | activity, negative = inhibition
45 | CCc1c(O)c2c(c(O)c1C(C)=O)C(=O)c1c(cc(O)c(C(=O)O)c1C(=O)O)C2=O | – | -9.38% [at 11.4 µM]
46 | CC1=C/C(=N/O)C([C@H]2C=C(C)CC(C)(C)[C@@H]2O)C(C)(C)C1 (some centres not stated) | 1.58 µM (active) | –
47 | COc1ccc(NC(=O)CSc2nnc(C3CC3)n2-c2ccccc2)cc1 | 20 µM (active) | –
48 | CC1(C)[C@@H]2CC[C@]1(CC(=O)O)[C@H](Cl)C2 | – | 3.64% [at 11.4 µM]
49 | Cc1cc(=O)oc(C)c1C(=O)NCCCN1CCN(c2ccc(F)cc2)CC1 | inactive | –
50 | Cc1[nH]nc(N2CCCCCC2)c1[N+](=O)[O-] | 6.31 µM (active) | –
51 | O=C(Cn1cccc1C(=O)c1ccccc1)NCc1cccs1 | 2.82 µM (active) | –
52 | CCOC(=O)CNC(=O)c1cccnc1 | inactive | –
53 | CN(CCO)c1cc(Sc2nc3ccccc3s2)c2nonc2c1[N+](=O)[O-] | 11.2 µM (active) | –
54 | CCN(CC)c1ccc(SS(=O)(=O)O)cc1 | 7.08 µM (active) | –
55 | O=C(Nc1cccc(Cl)c1)Nn1cnnc1 | – | 11.3% [at 11.4 µM]
56 | C/C(=N/NC(=O)c1ccc(C)s1)c1cccc(NC(=O)COc2ccc(Cl)cc2C)c1 | 3.16 µM (active) | –
57 | CCCCCCCCCCCCCC(=O)O[C@H](CC(=O)O)C[N+](C)(C)C | inactive | –
58 | CC(C)C1NC(=S)N(Cc2ccccc2)C1=O (configuration not stated) | 2 µM (active) | –
59 | C/C(=N\NC(=O)COc1ccc([N+](=O)[O-])cc1)C(C)(C)C | inactive | –
60 | CC(=O)OC[C@@H]1O[C@H](C/C=N\O[C@@H](C)CN2CCCc3nc(C)c(C)cc32)C=C[C@@H]1OC(C)=O | – | 12.3% [at 11.4 µM]
61 | COc1ccc(-n2c(=O)c(CCc3ccccc3)nc3cnc(OC)nc32)cc1 | 6.31 µM (active) | –
62 | Cc1cc(C)cc(-n2nnnc2-c2cn(C)nc2C(F)(F)F)c1 | 2.51 µM (active) | –
63 | CCCC[C@H]1C[C@@H]1[C@@H]1N(P(=O)(c2ccccc2)c2ccccc2)C[C@@](O)(c2ccccc2)CC12CC2 | inactive | –
64 | COC(=O)[C@H]1C[C@@H]1[C@H](NC(=O)c1cc(C)on1)c1ccccc1 | 20 µM (active) | –
65 | C[C@@H]1CC[C@H]2C(=O)NC[C@@H](O)CN2[C@@H]1c1ccc(Br)cc1 | 2 µM (active) | –
66 | Cc1ccccc1NC(=O)CSc1nnc(-c2ccccc2)n1-c1ccccc1 | 2.24 µM (active) | –

Row | Compound | AC50 | activity, negative = inhibition
67 | CC(C)(CCc1nc2ccccc2[nH]1)C(=O)O | – | -0.413% [at 11.4 µM]
68 | CCCc1nn2c(=O)c(C(c3ccc(C)cc3)c3c(O)nc4sc(CCC)nn4c3=O)c(O)nc2s1 | inactive | –
69 | CCCc1ncc(C[n+]2ccccc2C)c(N)n1 | – | 0.835% [at 25.6 µM]
70 | COc1ccc(NC(=O)N2CCCC3(CCN(C(=O)c4cnccn4)CC3)C2)cc1 | inactive | –
71 | Cc1cc(NCc2ccccn2)ccc1Br | 2.82 µM (active) | –
72 | CC(C)Cn1cnc2c(SCc3ccccn3)nc(N)nc21 | – | 9.26% [at 11.4 µM]
73 | COc1ccc(CCn2c3c(c(=O)[nH]c2=O)C(NC(=O)c2cccs2)(C(F)(F)F)C(=O)N3)cc1OC (configuration not stated) | inactive | –
74 | Cc1cccc(OCCCC(=O)Nc2ccccc2C(F)(F)F)c1 | 7.08 µM (active) | –
75 | Cc1ccc(NC2c3ncccc3C(=O)N2Cc2ccc(F)cc2)cc1 (configuration not stated) | 5.01 µM (active) | –
76 | FC(F)(F)c1ccccc1-c1nc(Nc2ccncc2)c2ccccc2n1 | 2 µM (active) | –
77 | CN(C)Cc1ccccc1-c1cc(NC2CC2)ncn1 | inactive | –
78 | CC(=O)NCCC(=O)Nc1sc2c(c1-c1nc3ccccc3[nH]1)CCCC2 | 14.1 µM (active) | –
79 | O=C(O)[C@@H]1[C@H](C(=O)O)[C@H]2C(=O)C=C[C@H]1N2Cc1ccccc1 | – | 2.25% [at 11.4 µM]
80 | CCC(=O)N[C@@H]1Cc2ccccc2[C@@H](c2ccccc2)C1 | 7.94 µM (active) | –
81 | COc1c(/C=N/Nc2ccc([N+](=O)[O-])cc2[N+](=O)[O-])c(C)nn1-c1ccccc1 | inactive | –
82 | NC(=O)c1ncn([C@@H]2O[C@@H](CO)[C@@H](O)[C@H]2O)c1O | inactive | –
83 | Cc1cc2nc(CCN(C(=S)NCC(C)C)C3CCCC3)[nH]c2cc1C | 2.24 µM (active) | –
84 | COC(=O)N1CCC2(CCCN(C(=O)Nc3cccc(F)c3)C2)CC1 | inactive | –
85 | COc1cc(C)ccc1OCCCOc1ccccc1Br | 0.501 µM (active) | –
86 | Cc1ccccc1NC1=NC(=S)N(c2ccccc2)C12CCOC(C)(C)C2 (configuration not stated) | inactive | –
87 | COc1ccc(-c2coc3cc4oc(=O)cc(C)c4cc23)cc1F | 3.55 µM (active) | –
